From PubChem BioAssay
Active and inactive are the calls of the source. Unless noted, how the calls were made is not given here.

Legend:
[1] = compound effects on lung adenocarcinoma cell viability – A549, calcein-AM fluorescence, 48 h, basal, profiling panel (AID 1162); conditions: higher = more signal; further: test concentration not given here
[2] = compound effects on differentiated 3T3-L1 adipocyte viability – cell-based, 3T3-L1 adipocytes, calcein-AM fluorescence, 48 h, basal, profiling panel (AID 1163); conditions: 3T3-L1 adipocytes viability, higher = more signal; further: test concentration not given here
[3] = compound effects on hepatocellular carcinoma cell viability – HepG2, calcein-AM fluorescence, 48 h, basal, profiling panel (AID 1164); conditions: higher = more signal; further: test concentration not given here
[4] = compound effects on multiple myeloma cell viability – MM1S, calcein-AM fluorescence, 48 h, basal, profiling panel (AID 1165); conditions: higher = more signal; further: test concentration not given here
[5] = calcein-AM signal in unstimulated myeloma cells – cell-based, calcein-AM fluorescence, 48 h, PK04 Diversity Set, profiling panel (AID 1166); conditions: RPMI8226 myeloma viability, higher = more signal;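 further: cells grown under basal conditions without added stimulus; test concentration not given here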
[6] = JC-1 mitochondrial signal, unstimulated HepG2 cells – cell-based, JC-1 fluorescence, 24 h, 100 nL compound, profiling panel (AID 1167); conditions: HepG2 mitochondrial potential, higher = more signal; further: test concentration not given here
[7] = JC-1 mitochondrial signal, unstimulated adipocytes – cell-based, JC-1 fluorescence, 3T3-L1 adipocytes, 24 h, 100 nL compound, profiling panel (AID 1168); conditions: JC-1 mitochondrial fluorescence, higher = more signal, called active from +8 up or from −8 down; further: test concentration not given here
[8] = JC-1 mitochondrial signal, unstimulated myeloma cells – cell-based, JC-1 fluorescence, RPMI8226, 24 h, 100 nL compound, profiling panel (AID 1169); conditions: JC-1 mitochondrial potential fluorescence, higher = more signal; further: test concentration not given here
[9] = JC-1 mitochondrial signal, unstimulated MM1S myeloma – cell-based, JC-1 fluorescence, 24 h, 100 nL compound, profiling panel (AID 1170); conditions: MM1S mitochondrial potential, higher = more signal; further: test concentration not given here
[10] = resazurin metabolic signal in A549 cells – cell-based, resazurin fluorescence, 24 h, PK04 Diversity Set, profiling panel (AID 1171); conditions: A549 viability, higher = more signal, called active from +8 up or from −8 down; further: test concentration not given here
[11] = resazurin metabolic signal in HepG2 cells – cell-based, resazurin fluorescence, 24 h, PK04 Diversity Set, profiling panel (AID 1172); conditions: HepG2 viability, higher = more signal; further: test concentration not given here
[12] = budding yeast growth changes without added modifier – OD600, strain BY4716, 24 h, basal condition, primary screen (AID 1173); conditions: S. cerevisiae BY4716 growth, OD600, 24 h; higher = more signal, called active from +8 up or from −8 down
[13] = viability profiling in MM1S myeloma cells – cell-based, resazurin fluorescence, basal, 24 h, PK04 Diversity Set, profiling panel (AID 1174); conditions: higher = more signal, called active from +8 up or from −8 down; further: test concentration not given here
[14] = target: Dihydroorotate dehydrogenase (quinone), mitochondrial (Plasmodium falciparum (isolate 3D7)) (UniProt Q08210); assay: inhibition of P. falciparum DHODH – biochemical, C-terminal His tag, absorbance 600 nm, primary screen (AID 1175); conditions: PfDHODH enzyme, DCIP absorbance 600 nm; higher = more signal, called active from +8 up or from −8 down;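 further: recombinant parasite enzyme with a five histidine tag at its C terminus; test concentration not given here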
[15] = inhibition of PAO1 biofilm formation – strain PAO1, LB-PBS medium, absorbance 600 nm, primary screen (AID 1176); further: test concentration not given here; conditions: P. aeruginosa PAO1 growth/biofilm, A600, 12 h; higher = more signal
[16] = growth modulation of vineyard yeast isolate – strain RM11-1a, OD600, basal, 24 h, primary screen (AID 1177);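 further: cultures grown under basal conditions with no added stressor; test concentration not given here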; conditions: S. cerevisiae RM11-1a growth, OD600, 24 h; higher = more signal, called active from +8 up or from −8 down
[17] = growth of efflux-deficient E. coli DRC39 – strain DRC39, OD650, 24 h, E. coli filamentation inducers, primary screen (AID 1178);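 further: growth measured as culture turbidity by optical density at 650 nm; test concentration not given here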; conditions: E. coli DRC39 acrAB, higher = more signal, called active from +8 up or from −8 down
[18] = growth of efflux-deficient E. coli DRC39 – strain DRC39, OD650, 48 h, E. coli filamentation inducers, primary screen (AID 1179);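 further: screen aims at cell division blockers that make cells filament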; conditions: E. coli DRC39 delta-acrAB growth, higher = more signal, called active from +8 up or from −8 down
[19] = viability profiling in RPMI8226 myeloma cells – cell-based, resazurin fluorescence, basal, 24 h, PK04 Diversity Set, profiling panel (AID 1180); conditions: higher = more signal;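 further: RPMI8826 multiple myeloma cell line at 5000 cells per well; test concentration not given here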
[20] = target: E3 ubiquitin-protein ligase XIAP (Homo sapiens) (UniProt P98170); assay: small molecules binding XIAP protein – biophysical, small-molecule microarray, fluorescence 635 nm, primary screen (AID 1181); conditions: higher = more signal;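 further: score merges 667 nm emission and signal to noise over triplicate slides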
Chain of E3 ubiquitin-protein ligase XIAP (Homo sapiens) (P98170 whole entry, looked up): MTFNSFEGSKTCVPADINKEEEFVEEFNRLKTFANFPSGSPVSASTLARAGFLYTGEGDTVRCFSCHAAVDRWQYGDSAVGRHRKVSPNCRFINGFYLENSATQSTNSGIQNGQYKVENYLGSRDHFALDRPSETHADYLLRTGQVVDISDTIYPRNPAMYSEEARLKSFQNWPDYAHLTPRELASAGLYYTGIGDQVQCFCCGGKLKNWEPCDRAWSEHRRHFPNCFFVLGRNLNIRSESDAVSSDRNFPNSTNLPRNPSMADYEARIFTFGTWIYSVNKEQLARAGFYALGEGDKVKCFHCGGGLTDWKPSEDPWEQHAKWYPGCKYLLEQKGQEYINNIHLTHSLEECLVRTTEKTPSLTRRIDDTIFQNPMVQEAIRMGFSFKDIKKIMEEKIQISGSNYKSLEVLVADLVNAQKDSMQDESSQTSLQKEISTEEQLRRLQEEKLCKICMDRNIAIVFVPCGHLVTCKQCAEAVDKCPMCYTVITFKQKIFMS

Chain of Dihydroorotate dehydrogenase (quinone), mitochondrial (Plasmodium falciparum (isolate 3D7)) (Q08210 whole entry, looked up): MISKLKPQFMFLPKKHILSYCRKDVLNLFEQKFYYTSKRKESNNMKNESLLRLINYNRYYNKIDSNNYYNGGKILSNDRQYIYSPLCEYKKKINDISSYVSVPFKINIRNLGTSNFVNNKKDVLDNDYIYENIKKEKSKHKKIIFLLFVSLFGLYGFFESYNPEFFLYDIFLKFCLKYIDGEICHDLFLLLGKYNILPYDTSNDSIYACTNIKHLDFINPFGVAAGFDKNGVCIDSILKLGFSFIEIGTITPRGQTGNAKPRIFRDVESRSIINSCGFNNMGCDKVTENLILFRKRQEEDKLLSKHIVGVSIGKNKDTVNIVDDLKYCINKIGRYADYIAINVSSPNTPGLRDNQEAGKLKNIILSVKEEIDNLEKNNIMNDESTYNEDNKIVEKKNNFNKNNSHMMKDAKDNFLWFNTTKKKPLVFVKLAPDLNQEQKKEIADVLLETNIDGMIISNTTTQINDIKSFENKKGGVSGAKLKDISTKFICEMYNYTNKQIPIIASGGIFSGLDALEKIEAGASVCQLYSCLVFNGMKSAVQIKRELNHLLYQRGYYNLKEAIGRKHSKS

Structure (SMILES)	z-score [1]	z-score [2]	z-score [3]	z-score [4]	z-score [5]	z-score [6]	z-score [7]	z-score [8]	z-score [9]	z-score [10]	z-score [11]	z-score [12]	z-score [13]	composite z-score [14]	z-score [15]	z-score [16]	z-score [17]	z-score [18]	z-score [19]	composite z-score [20]
O=C1C2C=CC(C(O)CCc3ccccc3)N(Nc3ccccc3)C2C(=O)N1c1ccccc1 (stereo not given)	-1.22	-1.12	0.203	-0.46	0.198	-2.35	-0.727 (inactive)	-0.278	-0.174	-0.424 (inactive)	-0.999	-0.287 (inactive)	-1.81 (inactive)	0.228 (inactive)	1.12 (inactive)	0.361 (inactive)	-0.97 (inactive)	-1.18 (inactive)	-1.67	-0.16
COC(=O)[C@@]1(Cc2ccc(OC)cc2)[C@H]2c3cc(C(=O)N4CCCC4)n(CCc4ccccn4)c3C[C@H]2CN1C(=O)c1ccccc1	-0.991	1.13	-0.946	0.0275	-1.7	1.1	-1.59 (inactive)	-0.161	0.00382	-0.201 (inactive)	-0.608	1.17 (inactive)	-1.55 (inactive)	-0.362 (inactive)	1.5 (inactive)	0.664 (inactive)	-0.784 (inactive)	-0.912 (inactive)	-2.73	0.0976
C=CCC(OC(C)=O)[C@@H]1[C@@H](N(Cc2cc3ccccc3o2)C(=O)c2ccc(-c3ccccc3)cc2)c2cc(OCCCO)ccc2N1C(=O)Cc1ccc2ccccc2c1 (stereo not given in full)	0.809	0.778	1.48	0.372	-0.0122	1.64	-0.211 (inactive)	-0.0273	0.293	0.483 (inactive)	-0.795	0.692 (inactive)	0.548 (inactive)	0.22 (inactive)	0.0793 (inactive)	0.854 (inactive)	1.15 (inactive)	0.682 (inactive)	1.13	-0.239
COc1cc(CO)cc(I)c1O[C@H]1C=C(C(=O)NCCO)C[C@@H](N(CCc2cccc(F)c2)C(=O)CCC2CCCC2)[C@@H]1O	-1.5	2.06	-2.23	-3.19	-4.28	-1.09	0.525 (inactive)	-1.2	-1.96	-2.26 (inactive)	-1.69	-9.37 (active)	-3.26 (inactive)	-0.459 (inactive)	1.99 (inactive)	1.99 (inactive)	-0.0338 (inactive)	-0.177 (inactive)	-4.07	0.29
O=C1OCC=C[C@H]2OC34C=CCN(CCN5CCOCC5)C(=O)[C@H]3N(CCCCCCO)C(=O)[C@@H]4[C@@H]12 (stereo not given in full)	-0.213	-0.0626	0.775	1.56	0.802	-0.00733	-0.199 (inactive)	1.11	0.858	-0.352 (inactive)	-0.151	-0.0603 (inactive)	0.501 (inactive)	-1.97 (inactive)	-0.677 (inactive)	-0.762 (inactive)	-0.193 (inactive)	0.0937 (inactive)	0.406	0.232
C=C(C(=O)CC[C@@H](OC(C)=O)c1ccc(OCCO)cc1)C(C)C	-0.382	-0.0315	0.185	-1.06	0.16	-0.637	-0.191 (inactive)	0.0885	0.109	-0.222 (inactive)	0.0804	-0.99 (inactive)	-0.522 (inactive)	-1.51 (inactive)	1.48 (inactive)	0.156 (inactive)	-0.248 (inactive)	-0.227 (inactive)	-0.271	0.612
O=C1O[C@H](c2ccccc2)[C@H](c2ccccc2)N2[C@H]1[C@@H](C(=O)Nc1nc3ccccc3s1)[C@]1(C(=O)Nc3ccc(C#CC4=CCCCC4)cc31)[C@H]2c1ccc(OCCO)cc1	-0.641	1.07	-0.819	-1.69	-1.7	-3.34	0.256 (inactive)	-1.07	-1.8	0.18 (inactive)	0.281	1.63 (inactive)	-0.543 (inactive)	-3.03 (inactive)	3.01 (inactive)	1.46 (inactive)	-0.154 (inactive)	-0.686 (inactive)	-0.496	-0.24
CC(C)C(=C=CC[C@H](O)c1ccccc1OCCO)CCO	-0.417	-1.06	-0.07	-0.256	-1.56	-0.926	-0.318 (inactive)	-0.424	-0.305	-0.245 (inactive)	-0.457	-1.39 (inactive)	-0.0976 (inactive)	-0.757 (inactive)	1.17 (inactive)	0.0589 (inactive)	-0.235 (inactive)	-0.153 (inactive)	0.217	-0.23
O=c1cccc(-c2ccccc2)o1	-1.18	0.0455	-0.738	-1.11	-0.664	-1.05	0.221 (inactive)	0.826	-0.435	0.299 (inactive)	0.123	-5.07 (inactive)	0.0841 (inactive)	-0.403 (inactive)	0.421 (inactive)	0.434 (inactive)	-0.438 (inactive)	0.0997 (inactive)	-0.156	0.045
